# Screening results deposited in PubChem by Broad Institute.
# Shown is part of a subset that was picked to be rich in hits.
# Tgondii IFNg: inhibitors of Toxoplasma gondii growth with IFN-gamma. Toxoplasma gondii growth in IFN-gamma-treated host cells; stronger effect = lower value. activity change, negative = inhibition, % (no concentration beside the values). hit rate 3.8% among 69,000. AID 1259416; in the data active means activity change below about -70%, passing the limit was not always enough;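 further: host cells are HeLa cells infected with Toxoplasma gondii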
# * hit, by the source's call; i = inactive; ! = a repeat was not active.
SMILES,Tgondii IFNg
C=CCn1c(=O)c(-c2nc(-c3cccc(OCC)c3)no2)c(O)c2ccccc21,-47
CCCNC(=O)c1ccc(-c2nc(CN3CCc4ccccc43)c(C)o2)cc1,4
CC(C)NC(=O)N1CCC(c2cc3c(ncn3C)c(NCc3ccccc3)n2)CC1,-46
CCOC(=O)c1cccc(NC(=O)c2ccccc2OCC)c1,-34
Cc1ccc(Nc2nc(C(=O)NCc3ccccc3)nc3ccccc23)cc1,14
COc1ccccc1C(=O)NCCc1csc(-c2ccc(F)cc2)n1,-93*
CCc1ccc(-c2cc3c(=O)n(Cc4nc(-c5ccc(Cl)cc5)oc4C)ccn3n2)cc1,55
CCc1cccc(NC(=O)CN2CCC3(CC2)N=C(c2ccc(C)cc2)C(=O)N3)c1,63
CCOCc1ncn2c1CN(C(=O)Nc1ccccc1)CC2,10
Cc1ccc2c(c1)cc(S(=O)(=O)c1ccccc1)c(=O)n2CC(=O)NC1CCCC1,-20
Cc1cc(C)cc(NC(=O)CN2CCC3(CC2)N=C(c2cccc(C)c2)C(=O)N3)c1,-34
c1nc(N2CCOCC2)cc(N2CCC3(CCOCC3)CC2)n1,-2
Cc1ccc(S(=O)(=O)N(C)C[C@@H]2Oc3cc(C#CC4CCCC4)ccc3S(=O)(=O)N([C@@H](C)CO)C[C@H]2C)cc1,-109*
COc1cccc(NC(=O)c2ccc3c(c2)[nH]c(=O)n3C2CCCCC2)c1,-83*
Cc1cccc(CNC(=O)N2CCN3CCN(C)C(=O)C3C2)c1 (centres undefined),3
Fc1ccccc1CSc1nc(Nc2ccc3c(c2)OCO3)c2ccccc2n1,-45
O=C(CC1C(=O)NCCN1C1CCCC1)Nc1cccc(C(=O)N2CCOCC2)c1 (centres undefined),11
CC(C)(C)c1ccc(S(=O)(=O)N2CCc3nc(-c4ccccc4)sc3C2)cc1,8
CNS(=O)(=O)c1ccc(F)c(C(=O)Nc2cnn(Cc3ccccc3F)c2)c1,9
COCC1CN(C(=O)c2ccc3c(c2)OCO3)Cc2ncn(C)c21 (centres undefined),32
Cc1cc(C)n(C(C)C(=O)N2Cc3cnc(-c4ccccc4)nc3C2)n1 (centres undefined),-14
O=C(Cn1c(=O)ccc2cc(S(=O)(=O)N3CCCC3)ccc21)NC1CCCCCCC1,110
CN(C)CCNC(=O)c1cc(-c2ccn(-c3ccccc3)n2)n2ccccc12,-106*
COc1ccc(C(=O)/C=C2/c3ccccc3CC(C)(C)N2C)cc1,-63
CCN1C(=O)N(CCCc2cccnc2)C(=O)C12CCN(Cc1ccc3c(c1)Cc1ccccc1-3)CC2,-56
SMILES,Tgondii IFNg
CCCn1c(=O)c(-c2nc(-c3cccc(Cl)c3)no2)c(O)c2ccccc21,-2
CCN1CC2(CC1=O)CN(C(=O)N(C)C)CCN(S(=O)(=O)C1CC1)C2 (centres undefined),5
CCOc1ccccc1-c1nc(CN(c2ccccc2OC)S(=O)(=O)c2ccccc2C)c(C)o1,-48
CN(C)C(C(=O)N1CCC(c2ccc(-c3ccn[nH]3)cn2)CC1)c1ccc(Cl)cc1 (centres undefined),-10
COc1ccc(CCCNC(=O)c2ccc(N3CC(O)C3)nc2)cc1,-1
CCCc1nc(NCc2cc(-c3ccc(F)cc3)on2)c2cnn(C)c2n1,-12
CCOc1ccccc1CN1CCC2(CC1)C(=O)N(Cc1ccccn1)C(=O)N2Cc1ccccc1,-15
C[C@H]1O[C@@H](O[C@H]2[C@@H](O)C[C@H](O[C@H]3[C@@H](O)C[C@H](O[C@H]4CC[C@]5(C)C6CC[C@]7(C)[C@@H](C8=CC(=O)OC8)CC[C@]7(O)C6CC[C@@H]5C4)O[C@@H]3C)O[C@@H]2C)C[C@H](O)[C@@H]1O (some centres undefined),-80*!
CSc1sc(-c2ccno2)c(-c2ccco2)c1C#N,77
CCCC(=O)N1CCCC1c1ncc(C(=O)Nc2ccccc2OC)c(C)n1 (centres undefined),-8
Cc1ccc(-c2nc3c(s2)CN(C(=O)NCc2ccccc2)CC3)cc1,-35
O=S(=O)(c1ccc(F)cc1)N1CCCc2ccccc21,-12
COc1cccc(NC(=O)N2CCCC3(C2)Nc2cccnc2NC3=NC2CCCC2)c1 (centres undefined),-7
CO[C@H]1C(=O)[C@@]2(C)[C@H]([C@@H](OC(=O)c3ccccc3)[C@@]3(O)C[C@H](OC(=O)[C@H](O)[C@@H](NC(=O)OC(C)(C)C)c4ccccc4)C(C)=C1C3(C)C)[C@]1(OC(C)=O)CO[C@@H]1C[C@H]2OC,-79*
CCOc1ccc(NC(=O)CN2C(=O)CCc3cc(S(=O)(=O)N4CCC(C)CC4)ccc32)cc1,-26
c1ccc(-c2csc3ncnc(NCc4ccccn4)c23)cc1,-74*
C[C@@H]1CCCCO[C@@H](CN(C)Cc2ccc(Cl)c(Cl)c2)[C@@H](C)CN([C@@H](C)CO)C(=O)c2cc(NS(=O)(=O)c3cccs3)ccc2O1,278
Fc1cccc(CN2CCN(Cc3cnc(C4CCCCC4)nc3)CC2)c1,1
CNC(=S)Sc1ccc(F)cc1F,38
O=C1CSC(c2ccccc2)N1Nc1nc(N2CCOCC2)nc(N2CCOCC2)n1 (centres undefined),-14
N#Cc1c2c(c(Nc3ccccc3)n3c1nc1ccccc13)CCCC2,-51
CC(C)(C)c1nc(CN2CCCCC2c2ccccn2)no1 (centres undefined),2
CC(C)NCC(O)COc1cccc2ccccc12 (centres undefined),-5
Cc1oc(-c2ccc(NC(=O)c3cc(F)cc(F)c3)cc2)nc1Cn1cccn1,20
CCOC(=O)c1nn(Cc2ccc(OC)cc2)c2c1CN(C(=O)CSc1ccncc1)CC2,-67
SMILES,Tgondii IFNg
CN(C)CCN1CCCn2cnc(CNc3ncccn3)c2C1,-5
COCc1nnc(C(=O)N2CCN(c3cccc(C)n3)CC2)o1,0
Cc1oc(-c2cccc(C(F)(F)F)c2)nc1CN1CCCC(C(N)=O)C1 (centres undefined),4
CC(C)CN1C(=O)CCC12CCC(NC(=O)c1cnccn1)CC2 (centres undefined),-2
COc1cccc(-c2ccc(C3[C@@H]4CN(S(=O)(=O)Cc5ccccc5)C[C@H]3N4)cc2)c1 (some centres undefined),-81*
O=C(Cn1ncc2c(N3CCCCCC3)ncnc21)NCc1ccc(C(F)(F)F)cc1,-82*
CC(C)(C)OC(=O)N1CCCN(C(=O)Nc2ccc(C(F)(F)F)cc2)CC1,-86*
C[C@H](CO)N1C[C@H](C)[C@H](CN(C)C(=O)c2ccccc2)Oc2cc(-c3cccc(C#N)c3)ccc2S1(=O)=O,-69
CC(C)OCC(=O)N1CCCC(C(=O)c2ccc(C(F)(F)F)cc2)C1 (centres undefined),-6
C=CCN1C(=O)CCC12CCC(NC(=O)c1cnccn1)CC2 (centres undefined),-44
CCOc1cc(C(=O)Nc2ccc3c(c2)CCC(=O)N3)cc(OCC)c1OCC,9
Cc1[nH]c(-c2ccc(F)cc2)nc1C(=O)O,-34
COc1ccc(Nc2nc(NC(=O)Nc3ccc(Cl)cc3)n[nH]2)cc1,-53
Cc1ccc(Cn2c(-c3ccc(F)cc3)c(-c3ccc(F)cc3)nnc2=O)cc1,-83*
COc1cc(N2CCC3OCCCC3(COCCN(C)C)C2)ncn1 (centres undefined),2
Cc1noc(C2CCCN2C(=O)c2cccc(NCc3sccc3C)c2)n1 (centres undefined),-2
Cc1ccn2c(C(=O)N3CCC4(CCOCC4)CC3)c(C)nc2c1,-7
